# In the library only some 13% were active in any assay of this set; here they are far more common.
# USP17 block – inhibitors of human USP17 deubiquitinase; inhibition, % at 50 µM; Ubiquitin carboxyl-terminal hydrolase 17-like protein 5 (Homo sapiens), A8MUK1; AID 1645855, 2021; purified USP17, Ub-rhodamine cleavage fluorescence, 3 h; 6.5% of 47,000 active
# USP28 block – inhibitors of human USP28 deubiquitinase. 3% of 47,000 active. Ubiquitin carboxyl-terminal hydrolase 28 (Homo sapiens), Q96RU2. purified USP28, Ub-rhodamine cleavage fluorescence, 30 min. inhibition, % at 25 µM
# USP8 inh – inhibitors of human USP8 deubiquitinase. Ubiquitin carboxyl-terminal hydrolase 8 (Homo sapiens), P40818. purified USP8, Ub-rhodamine cleavage fluorescence, 30 min. inhibition, % at 20 µM. 4.2% of 47,000 active. AID 1645853, 2021
# USP30 inh – inhibitors of human USP30 deubiquitinase. 5.3% of 47,000 active. purified USP30, Ub-rhodamine cleavage fluorescence. AID 1645860, 2021. Ubiquitin carboxyl-terminal hydrolase 30 (Homo sapiens), Q70CQ3. inhibition, % at 25 µM
# Target sequence (Q70CQ3 whole entry, looked up): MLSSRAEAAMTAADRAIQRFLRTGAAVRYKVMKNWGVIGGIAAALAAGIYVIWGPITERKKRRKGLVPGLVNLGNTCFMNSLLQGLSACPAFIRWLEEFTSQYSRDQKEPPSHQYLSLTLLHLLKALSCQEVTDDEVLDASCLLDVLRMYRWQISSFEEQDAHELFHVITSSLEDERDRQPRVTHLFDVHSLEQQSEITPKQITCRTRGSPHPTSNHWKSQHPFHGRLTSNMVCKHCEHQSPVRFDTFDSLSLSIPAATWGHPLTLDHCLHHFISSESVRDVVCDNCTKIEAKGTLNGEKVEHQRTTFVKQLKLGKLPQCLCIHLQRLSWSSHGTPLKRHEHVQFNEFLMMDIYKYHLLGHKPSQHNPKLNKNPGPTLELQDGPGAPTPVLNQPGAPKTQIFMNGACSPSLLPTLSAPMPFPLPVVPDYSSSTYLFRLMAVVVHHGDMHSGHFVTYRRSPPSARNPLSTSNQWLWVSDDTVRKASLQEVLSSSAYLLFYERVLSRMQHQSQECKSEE
# An asterisk follows results filed as active; x = not tested or not shown. Rule as the data show it: active = inhibition above about 30%; inactive = the rest.
SMILES,USP17 block,USP28 block,USP8 inh,USP30 inh
O=C(COC(=O)CCCc1c[nH]c2ccccc12)Nc1ccc2c(c1)OCO2,12.0,39.9*,-84.5,-22.2
CC(C)=CCc1ccc2[nH]cc(C3=C(O)C(=O)C(c4c[nH]c5ccccc45)=C(O)C3=O)c2c1,43.5*,20.5,-138.9,-116.2
O=C(Cc1ccccc1)NCc1noc(C2CCCC2)n1,0.7,-8.1,-1.1,2.1
COc1ccc(-c2noc(CC(=O)Nc3ccc(NC(C)=O)nc3)n2)cc1,6.5,-39.1,19.2,-119.5
CCOc1ccccc1C(=O)NCC(=O)OC(C(=O)c1c[nH]c2ccccc12)c1ccccc1 (configuration not stated),53.5*,-5.2,-3.6,-34.4
Cc1ccc(-c2nnc(NC(=O)C3CCCCC3)o2)c(C)c1,37.8*,4.2,0.1,5.9
CCOc1ccccc1-c1nn2c(-c3cccnc3)nnc2s1,0.1,-0.9,-22.6,-2.5
Cc1nc(CC(=O)Nc2cc(F)cc(F)c2)sc1C(=O)NC1CC1,24.0,-12.3,60.8*,-61.0
CCn1cnc2c1c(=O)n(CC(=O)NCc1ccccc1Cl)c(=O)n2Cc1ccccc1,55.3*,8.0,-5.1,18.8
O=C(COc1ccccc1-c1nnc(-c2ccccc2)o1)NCc1ccccc1Cl,-5.6,-1.7,-46.6,-2.8
CN1CC(c2nc3ccccc3n2CCCOc2ccc(Cl)cc2)CC1=O (configuration not stated),1.5,-0.1,18.3,-7.1
O=C(Nc1ccc(O)cc1)c1cccn2c(-c3ccccc3F)nnc12,-5.6,37.4*,56.4*,25.3
COc1ccccc1NS(=O)(=O)c1ccc(NC(=O)Cc2ccc(Cl)cc2)cc1,45.4*,8.7,-5.5,2.9
O=C(c1nc(-c2cccc3[nH]ccc23)no1)N1CCCC1,40.6*,6.2,1.0,48.5*
Cc1ccc(-n2cc3c(N4CCCC(C(=O)NCC5CCCCC5)C4)ncnc3n2)cc1 (configuration not stated),59.8*,9.6,-0.1,38.6*
COc1cccc(-n2c(SCC(=O)N3CCc4ccccc43)nnc2-c2cccnc2)c1,15.7,3.7,0.9,0.9
O=C1CC(C(=O)NCCc2ccccc2)n2c(nc3ccccc32)N1 (configuration not stated),1.0,-7.2,43.4*,-2.9
NC(c1c(O)ccc2ccccc12)P(=O)(O)O (configuration not stated),9.4,3.6,37.5*,4.4
O=C(c1ccn[nH]1)N1CCC2(CC1)CC(c1cccnc1)c1ccccc12 (configuration not stated),-24.5,-1.9,-166.8,-0.3
Cc1ccc(S(=O)(=O)N2CCOC23CCN(C(=O)c2cc(C)cc(C)c2)CC3)cc1,9.3,19.6,4.2,3.8
Cc1cccc(N2C(=O)N(c3cccc(Cl)c3)C3CS(=O)(=O)CC32)c1 (configuration not stated),-0.4,-3.9,-5.3,19.0
Cc1nn(-c2ccc(F)cc2)c(C)c1S(=O)(=O)N1CCN(c2ncccn2)CC1,10.5,11.0,-0.2,16.2
O=C(NC1CC1)c1cn(-c2ccc(S(=O)(=O)N3CCCC3)cn2)cn1,4.7,7.9,-1.3,0.0
CCc1nnc2n1CC(c1ccc(NC(=O)c3sc(C)nc3C)cc1)CC2 (configuration not stated),0.4,5.3,7.0,11.8
CC(C)CC(=O)N1CCCC(c2nc(N3CCOCC3)ncc2-c2cccnc2)C1 (configuration not stated),-0.6,-5.2,-3.1,10.4
SMILES,USP17 block,USP28 block,USP8 inh,USP30 inh
CCc1ccc(NC(=O)N2CC[C@@H]3CN(C)S(=O)(=O)[C@@H]3CC2)cc1,7.4,8.8,0.6,18.8
COc1cccc(NC(=O)Cn2cnc3c(c(C)c(C)n3-c3ccccc3)c2=O)c1,1.5,21.2,20.2,9.1
O=C(Nc1ccc2sccc2c1)c1ccc(F)cc1,49.1*,9.6,5.0,57.7*
N#Cc1cccnc1N1CCN(C(=O)Nc2cccc3ccccc23)CC1,76.8*,1.0,91.1*,-25.6
COc1ccccc1NS(=O)(=O)c1cc(NC(=O)CC(=O)c2ccc([N+](=O)[O-])cc2)ccc1C,x,12.4,67.5*,11.0
O=C(CN(Cc1ccccc1)S(=O)(=O)c1ccc(Br)cc1)N1CCN(C(c2ccccc2)c2ccccc2)CC1,-6.4,-8.5,-25.8,-0.9
CC(NC(=O)CSc1nnc2n(-c3ccccc3)c(=O)c3ccccc3n12)c1ccccc1 (configuration not stated),12.2,10.1,35.8*,48.1*
Cc1cc(C)n2nc(CNc3cccc(Cl)c3)nc2n1,10.9,73.5*,5.7,9.7
CCOC(=O)c1cccc(NC(=O)Cc2nc(-c3ccc(OC)cc3)no2)c1,-8.8,7.5,8.8,-3.9
CC(NC(=O)CNC(=O)c1ccc2c(c1)OCO2)c1cc2ccccc2o1 (configuration not stated),42.0*,14.4,-29.5,2.8
O=C(Cn1c(=O)n(Cc2cccs2)c(=O)c2ncccc21)N1CCCc2ccccc21,-32.4,2.6,-1.5,3.9
COc1ccc(C(=O)Nc2cc(-c3ccccn3)no2)c(OC)c1,32.8*,4.9,14.6,9.7
CC(C)CN1CC2(CCN(C(=O)Nc3ccc(Cl)cc3)CC2)C2(CCN(C)C2=O)C1 (configuration not stated),-24.2,-5.0,-102.9,0.0
Cc1cc(-c2ccc(S(=O)(=O)NCc3ccc(Cl)cc3)s2)on1,76.5*,59.1*,0.5,59.2*
O=C(NC1CCCCC1)C1CCN(c2cncnc2N2CCOCC2)CC1,-15.8,-7.1,-5.7,-38.6
COc1cccc(NC(=O)Cn2c(C(F)(F)F)nc3ccccc32)c1,-9.4,x,0.2,x
CCc1nnc(NC(=O)CN2C(=O)CCc3ccccc32)s1,-4.5,-0.4,-4.0,-0.1
O=C(COC(=O)c1n[nH]c2ccccc12)Nc1ccc2c(c1)CCC2,-4.0,-1.5,30.3*,13.0
COc1ccc(CNC(=O)CCn2c(=O)c3sccc3n(Cc3cccc([N+](=O)[O-])c3)c2=O)cc1,11.4,10.7,-28.9,12.6
O=C(Cn1c(=O)n(Cc2ccc(F)cc2)c(=O)c2ncccc21)Nc1ccccc1,24.4,16.2,14.1,64.9*
COc1ccc2c(c1)c(=O)c(C(=O)c1ccc(Cl)cc1)cn2CC(=O)Nc1ccc(Cl)cc1,0.7,-26.9,16.1,-94.4
Cc1ccc(NC(=O)CNC(=O)c2cc3ccccc3o2)cc1,55.4*,-8.7,-7.2,-14.6
Cn1c(COc2ccccc2)nnc1SCC(=O)Nc1ccc(N2CCOCC2)cc1,21.6,58.1*,16.0,31.1*
Cc1cc(C(F)(F)F)n2nc(C(=O)N3CCn4nc(C)nc4C3)cc2n1,0.2,-9.1,-0.3,-4.2
O=C(Nc1ccc2ccccc2c1)C(=O)C1C(=O)Nc2ccccc21 (configuration not stated),-22.1,-16.7,61.8*,-187.7
SMILES,USP17 block,USP28 block,USP8 inh,USP30 inh
O=C(NCc1ccccc1)c1cccc(OC2CCN(Cc3ccc4c(c3)CCO4)CC2)c1,5.7,21.8,6.7,21.7
COc1ccc(-c2noc(CC(=O)Nc3cccc(C#N)c3)n2)cc1,39.4*,0.3,12.2,17.5
COc1ccccc1CC(=O)Nc1nc2ccccc2[nH]1,60.1*,3.3,9.9,15.0
CCc1cccc(N2C(=O)c3ccccc3C2C(=O)NCc2ccccc2OC)c1 (configuration not stated),7.1,-0.2,32.0*,10.8
Cc1c(-c2noc(-c3ccccc3)n2)nnn1Cc1cccc(F)c1,9.7,-0.1,6.3,10.0
Cc1cccc(CNS(=O)(=O)c2ccc(-c3cc(C)no3)s2)c1,36.1*,16.4,3.5,28.6
C=C1CCOC2(C(O)C(C)(O)CO)NC(=O)C1(O)NC2=O (configuration not stated),8.2,2.2,7.0,8.6
Cc1ccccc1NC(=O)Cn1cc(-c2noc(-c3ccccc3)n2)nc1C,14.5,-2.3,7.3,5.9
